# Measurements as given in PubChem BioAssay AID2796 (The Scripps Research Institute Molecular Screening Center, 2010).
# The whole screen tested about 320,000 compounds, of which about 8,000 (2.5%) were called active. Shown is part of a subset that was picked to be rich in actives. A number with no mark means an inactive call. No stated cut-off is given here; in the data, active means activation above about 47%; inactive means the rest.
# Molecular target: Aryl hydrocarbon receptor (Homo sapiens) (UniProt P35869)
# Sequence (P35869 whole entry, looked up): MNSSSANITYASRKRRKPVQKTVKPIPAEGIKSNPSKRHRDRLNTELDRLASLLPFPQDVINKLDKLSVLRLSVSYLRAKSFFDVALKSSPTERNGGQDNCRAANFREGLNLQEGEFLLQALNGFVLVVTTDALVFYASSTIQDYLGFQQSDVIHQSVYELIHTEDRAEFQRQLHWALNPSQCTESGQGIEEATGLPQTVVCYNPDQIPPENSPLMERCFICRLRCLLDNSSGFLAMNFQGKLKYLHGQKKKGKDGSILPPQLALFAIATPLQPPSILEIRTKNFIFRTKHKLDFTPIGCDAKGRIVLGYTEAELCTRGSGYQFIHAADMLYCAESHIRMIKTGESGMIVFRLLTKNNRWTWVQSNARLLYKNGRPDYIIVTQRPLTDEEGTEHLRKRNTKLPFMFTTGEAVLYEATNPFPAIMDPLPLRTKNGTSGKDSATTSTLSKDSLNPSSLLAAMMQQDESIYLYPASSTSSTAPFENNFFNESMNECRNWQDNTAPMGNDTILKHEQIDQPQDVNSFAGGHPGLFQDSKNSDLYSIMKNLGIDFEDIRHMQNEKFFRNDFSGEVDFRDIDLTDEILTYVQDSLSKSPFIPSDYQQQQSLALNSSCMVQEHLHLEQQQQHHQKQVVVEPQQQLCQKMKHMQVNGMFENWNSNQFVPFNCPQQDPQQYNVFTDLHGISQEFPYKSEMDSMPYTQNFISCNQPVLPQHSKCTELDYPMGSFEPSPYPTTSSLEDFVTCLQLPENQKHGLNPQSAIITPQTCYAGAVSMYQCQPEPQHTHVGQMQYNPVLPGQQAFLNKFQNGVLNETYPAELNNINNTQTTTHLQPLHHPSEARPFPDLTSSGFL
# Assay: AHR activators, primary screen, cell-based, luminescence, luciferase reporter, human (AID 2796);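 further: 0% = vehicle wells and 100% = reference agonist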
# Details: AHR-responsive luciferase reporter cells, at 5 µM, active compounds read high
row,Structure (SMILES),activation
1,COc1cccc(OC)c1C(=O)Nc1ccc2c(c1)n(C)c(=O)n2C,1.94%
2,COC(=O)C1=CO[C@@H](O[C@@H]2O[C@H](CO)[C@@H](O)[C@H](O)[C@H]2O)C2C1C[C@H](O)[C@@H]2C (some centres not stated),0.44%
3,COc1cccc(C(=O)Nc2nnc(S(=O)(=O)N3CCCCC3)s2)c1,9.59%
4,Cc1ccc(-c2csc(-c3cc(C)on3)n2)cc1,-2.07%
5,COC(=O)c1ccc(CNC(=O)c2ccc(S(=O)(=O)N3CCCCCC3)cc2)cc1,-0.2%
6,O=C(CCCCn1c(=O)[nH]c2ccccc2c1=O)NCc1ccc2c(c1)OCO2,79.9% (active)
7,COc1ccc(NC(=O)CN(C)CC(=O)Nc2cccc(C(F)(F)F)c2)cc1,0.79%
8,COC(=O)Cc1ccc(OCC(=O)Nc2ccc(OC(F)(F)F)cc2)cc1,1.97%
9,COCCSc1nnc(NC(=O)c2cc(OC)c(OC)cc2[N+](=O)[O-])s1,1.43%
10,CCC(C)NC(=O)C1c2ccccc2C(=O)N1Cc1ccccc1 (configuration not stated),0.97%
11,Cc1cc(Nc2ccc(Br)cc2F)n2ncnc2n1,7.31%
12,COc1ccc(OC)c2sc(NC(=O)C3COc4ccccc4O3)nc12 (configuration not stated),50.9% (active)
13,CCNC(=S)N1CCC(c2nc3cc(C)c(C)cc3[nH]2)CC1,84.9% (active)
14,COc1cc2ccccc2cc1C(=O)Nc1ccncc1,5.1%
15,COc1ccccc1Nc1ncnc2c1oc1ccccc12,86.1% (active)
16,O=C(CCC(=O)NNc1nc2ccccc2c2nc(-c3ccccc3)nn12)NCCCN1CCCC1=O,55.5% (active)
17,COc1cccc(C(O)Cc2nc3ccccc3n2C)c1OC (configuration not stated),6.17%
18,CCC(C)(C(=O)NC1CCCCC1)N(C)C(=O)c1ccc2c(c1)OCO2 (configuration not stated),-0.09%
19,C[C@H]1CN([C@@H](C)CO)C(=O)Cc2cc(NC(=O)Cc3ccccc3)ccc2O[C@H]1CN(C)S(=O)(=O)c1cccs1,-0.6%
20,Cc1ccc(NS(=O)(=O)c2ccc(N/N=C/c3ccccc3OCC(=O)O)c([N+](=O)[O-])c2)c(C)c1,2.69%
21,CCC(C(=O)N1CCN(S(=O)(=O)c2sc(C(=O)O)c(C)c2C(=O)O)CC1)c1ccccc1 (configuration not stated),-0.9%
22,O=C(N/N=C/c1c(Cl)[nH]c2ccccc12)c1sc2ccccc2c1Cl,74.3% (active)
23,CC1CCCCN1C(=O)CCS(=O)(=O)Cc1ccccc1 (configuration not stated),-0.28%

row,Structure (SMILES),activation
1,Clc1ccc(-c2cc(C3CCNCC3)[nH]n2)c(Cl)c1,-7.18%
2,CCc1ccc2nc3sc(C(=O)Nc4nnc(CC)s4)c(N)c3cc2c1,0.59%
3,CCCN(CC1CC1)C(=S)NC(=O)c1ccccc1Br,0.93%
4,O=C(Cn1cnc2c(OCc3ccccc3)ncnc21)NCCCn1ccnc1,-1.22%
5,CCOc1ccc(CN2CCN(Cc3ccon3)CC2CCO)cc1 (configuration not stated),7.62%
6,Cc1cc(=O)n2[nH]c(-c3sccc3-n3c(C)ccc3C)cc2n1,10%
7,N#Cc1ccccc1NC(=O)c1cccc(COc2ccc(Cl)cc2Cl)c1,-4.79%
8,CSc1ccc(/C=N/NC(=O)c2cccc(Cl)c2)cc1,13.9%
9,CCCC(=O)N=c1sc2cccc(F)c2n1C,5.82%
10,Cc1nn(-c2ccccc2)c(NC(=O)c2cccs2)c(-c2ccc(Cl)cc2)c1=O,0.87%
11,CC(C)Cn1c(CCC(=O)O)ccc1-c1cccs1,-1.84%
12,CC(=O)N1CSCC1C(=O)O (configuration not stated),0.15%
13,CCC(=O)Nc1nc2ccccc2n1Cc1ccccc1C,2.17%
14,Cc1cccc(Nc2nc(NCCO)nc(N3CCCC3)n2)c1,19.5%
15,O=C1C(=O)N(c2ccccc2)c2ccccc21,0.42%
16,[O-][n+]1c2c(nn1-c1ccc(Cl)c(Cl)c1)-c1nonc1CC2,78.5% (active)
17,O=C1CCCCC1Sc1ccc(Cl)cc1[N+](=O)[O-] (configuration not stated),14.3%
18,CC(C)N(Cc1nc(-c2ccc3c(c2)OCO3)no1)CC1CCC(=O)N1 (configuration not stated),16.6%
19,Cc1cccc(NC(=O)c2cccnc2Cl)n1,-1.7%
20,CCc1nn(CCCC(=O)Nc2ccc(C)c(C)c2)c(=O)c2cc3occc3n12,4.33%
21,COc1ccc(-c2csc(NC(=O)COC(=O)c3ccc(Br)o3)n2)cc1,15.7%
22,O=[N+]([O-])c1ccc2[nH]c3c(c2c1)CCCC3O (configuration not stated),-1.41%
23,Cc1ccc(C)c(NC(=O)C(OC(=O)c2ccc(C)s2)c2ccccc2)c1 (configuration not stated),29.4%

row,Structure (SMILES),activation
1,O=C(COc1ccc(Br)cc1F)NCC1(N2CCCCC2)CCCCC1,-0.81%
2,CNc1nc(Nc2ccc(C)c(Cl)c2)nc(N)c1[N+](=O)[O-],38.2%
3,CC(C)C(=O)Nc1ccc2c(c1)oc1ccccc12,60.8% (active)
4,COc1ccc(Cl)cc1NC(=O)CN(C)C(=O)c1cc2ccccc2cc1OC,19.4%
5,Cc1ccc(NC(=O)CSc2nn3c(=O)c(C)nnc3s2)cc1Cl,72.8% (active)
6,CCOC(=O)N1CCN(C(=O)c2ccc3nc4cc(Cl)ccc4c(=O)n3c2)CC1,5.36%
7,CCC1(C)Cc2c(sc3nc(SC)[nH]c(=O)c23)CO1 (configuration not stated),-2.64%
8,NNc1nc2c(Cl)cccc2s1,115% (active)
9,COc1ccccc1N1CCN(C(=O)C2Cc3ccccc3CN2C(=O)c2ccco2)CC1 (configuration not stated),1.25%
10,Cc1[nH]n(-c2ccccc2)c(=O)c1/C=N/NC(=O)c1ccoc1C,24.8%
11,COc1ccccc1/C=N\Nc1cc(C)nc(-n2nc(C)cc2C)n1,70.2% (active)
12,FC(F)(F)C1CCCN(c2nsc3ccccc23)C1 (configuration not stated),16.6%
13,O=C(Nc1ccc(F)cc1)c1cc2c(s1)CCCC2,55.3% (active)
14,C=CC[C@@H](Cc1ccc(F)cc1)C(=O)OC[C@H]1CCCN1C(=O)[C@H](CC=C)CC(=O)N(CCO)Cc1ccccc1,-1.59%
15,Cc1occc(=O)c1OCc1c(Cl)cccc1Cl,2.86%
16,Cc1ccc2occ(/C=N/NC(=O)c3ccccc3C)c(=O)c2c1,6.34%
17,O=C(Nc1ncc([N+](=O)[O-])s1)C1COc2ccccc2O1 (configuration not stated),6.36%
18,COc1ccc(C(=O)Nc2ccccc2C(=O)N/N=C/c2ccc(O)c(OC)c2)cc1,8.36%
19,Cc1ccc(NC(=O)CSc2cccc3cccnc23)c(C)c1,10.7%
20,CCN(C(=O)Cc1nc(N)n[nH]1)C1(C(=O)Nc2ccccc2)CCCCC1,1.44%
21,CCSc1nc2c(c(=O)[nH]1)C(c1cccnc1)C(C(=O)OC(C)C)=C(C)N2 (configuration not stated),0.13%
22,OCc1ccc(-c2ccccc2)c(-c2ccccc2)c1,-2.37%
23,COc1ccc(C(=O)Nc2ccccc2C(=O)N/N=C/c2ccccc2OC)cc1,103% (active)

row,Structure (SMILES),activation
1,Cc1ccccc1NCC(=O)N/N=C\c1ccc([N+](=O)[O-])s1,56.7% (active)
2,Cc1nc(NC(=O)CN(C)S(=O)(=O)c2ccc(Cl)cc2)sc1C,5.19%
3,CCN(CC)CCN(C(=O)c1cc(Cl)sc1Cl)c1nc2cc3c(cc2s1)OCO3,72.1% (active)
4,O=C(COC(=O)c1cc(=O)[nH]c2ccccc12)Nc1nc(-c2cccc(Br)c2)cs1,5%
5,COc1ccc2c(c1)CCC/C2=N\OC(=O)c1ccccc1F,2.52%
6,Cc1cc(Cl)ccc1OCCCC(=O)Nc1cccc(-n2cnnn2)c1,2.58%
7,Cc1cccc(C)c1NC(=O)CNC(=O)c1c(C)nn(-c2ccccc2)c1C,0.83%
8,COC(=O)c1ccc(NC(=O)Nc2ccc(C)cc2)cc1,1.57%
9,Cc1nn(C)cc1C(=O)NNC(=S)Nc1ccc(Cl)cc1,29.1%
10,Brc1ccc(-c2noc(-c3ccccc3)n2)o1,122% (active)
11,O=C(Nc1ccncc1)c1ccc(Cl)c([N+](=O)[O-])c1,0.64%
12,COc1ccc(CCNc2cc(C)nc3c(-c4ccc(Cl)cc4)c(C)nn23)cc1OC,31.2%
13,COCCCNC(=O)c1ccc(CNS(=O)(=O)c2ccc(NC(C)=O)cc2)cc1,0.77%
14,O=C(/C=C/c1ccccc1)N/C(=C/c1ccccc1)C(=O)Nc1ccccc1O,74.4% (active)
15,CN1C(=O)/C(=C\c2ccc(-c3ccccc3)o2)SC1=S,6.56%
16,CCCCC(=O)Nc1ccc(C(=O)Nc2cc(C(F)(F)F)ccc2Cl)cc1,140% (active)
17,CCN(CCCNC(=O)CSc1cc(=O)n(C)c2cc(Cl)ccc12)Cc1ccccc1,-0.33%
18,Cc1ccc(Br)c(NS(=O)(=O)c2cccc(C(=O)N3CCNC(=O)C3)c2)c1,1.33%
19,Cc1cccc(COc2ccccc2/C=N/Nc2ccc([N+](=O)[O-])cc2)c1,50.4% (active)
20,COc1ccc(S(=O)(=O)NC(C)C(=O)NCc2ccncc2)cc1Cl (configuration not stated),-0.4%
21,O=C(NCCCn1ccnc1)c1cc(-c2ccccc2)on1,168% (active)
22,O=C(NC1CC1)C(Cc1ccccc1)NS(=O)(=O)c1ccccc1F (configuration not stated),3.6%
23,CC(C)CCNC(=O)C1CCC(CNc2c(N3CCC(C)CC3)c(=O)c2=O)CC1 (configuration not stated),7.38%
